PubChem BioAssay (NCI)
Compounds without any hit were thinned out: in the full panel of roughly 83,000, 20% have a hit.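 96-well plates, one dose, 48 hours. Percent growth reported; active if below 10.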 A number with no mark means an inactive call. Active and inactive are the calls of the source.

System: TK-10 renal
Assay: NCI-60 one-dose screen, 48 h (100 = growth as untreated, 0 = no growth, -100 = all killed)
Conditions: 10 µM unless noted
Experimental: Growth inhibition of the TK-10 human tumor cell line is measured as a screen for anti-cancer activity. Cells are grown in 96 well plates and exposed to the test compound for 48 hours. Compounds are tested at a single concentration, which is 10^-5 M for most compounds. The reported endpoint is percent growth (GI% or GIPRCNT), where numbers from 0 - 100% represent growth inhibition, and numbers from -100% - 0 represent cell death. For example, a value of 40 represents 60% growth inhibition. A value of 0 means no net growth occurred over the course of the experiment. A value of -40 indicates 40% of cells at the beginning of the experiment died by the end of the experiment. A value of -100 means all cells are dead at the end of the experiment.
NCI-60 Human Tumor Cell Lines Screen was performed using the standard one-dose NCI protocol, which is described in more detail at https://dtp.cancer.gov/discovery_development/nci-60/default.htm.
Compounds with GIPRCNT values below 10 were considered active. Activity score was based on GIPRCNT using the following formula: […]
Score is 0 for GIPRCNT values of 100 or above, 50 for GIPRCNT values of 0, and 100 for GIPRCNT values of -100.

| Structure (SMILES) | growth |
| --- | --- |
| C/C(=N\NC(=O)C(C)SC(C)C(=O)N/N=C(\C)c1cccnc1)c1cccnc1 (stereo not given) | 106% |
| Cc1cc(N2CCCCC2)nc(N(CCNc2ccnc3cc(Cl)ccc23)Cc2ccco2)n1 | 68.5% |
| CNC(=O)c1cc(Oc2ccc3nc(NC(=O)Nc4ccc(Cl)cc4)sc3c2)ccn1 | 62.3% |
| CC(=O)OC[C@]12CC[C@@H](/C(C)=N/O)[C@@H]1[C@H]1CC[C@@H]3[C@@]4(C)CCCNC(C)(C)[C@@H]4CC[C@@]3(C)[C@]1(C)CC2 | 82.4% |
| CC(C)(C)c1ccc(OCCCCCCCN2CCNCC2)cc1 | 105% |
| Cn1c2c(c3ccc(Cl)cc31)-n1cccc1C2=O | 88.2% |
| Cc1ccc(Sc2sc(-c3ccccc3)nc2[P+](c2ccccc2)(c2ccccc2)c2ccccc2)cc1 | 14.7% |
| COC(=O)[C@]12CC[C@@H](C)[C@H](C)[C@@H]1C1=CC[C@@H]3[C@@]4(C)C=C(O)C(=O)C(C)=C4CC[C@@]3(C)[C@]1(C)CC2 | 14.6% |
| COC(=O)CNc1nc(N(C)O)nc(N(C)O)n1 | 49.6% |
| Cc1cc(N2CCOCC2)nc(N(CCCNc2ccnc3cc(Cl)ccc23)Cc2ccco2)n1 | 47.9% |
| COc1ccc2c(c1)C/C(=C\c1cc(-c3cc(OC)c(OC)c(OC)c3)n[nH]1)C2=O | 111% |
| CCC1C(=O)COC1=O (stereo not given) | 90.5% |
| CN1CCN(c2ccc3nc(-c4[nH]ncc4Nc4ncnc5c4OCCCN5)[nH]c3c2)CC1 | -62.7% (active) |
| Clc1ccc2c(NCCNc3nc(-c4ccccc4)cc(-c4ccccc4)n3)ccnc2c1 | -8.38% (active) |
| Cc1ccc(S(=O)(=O)Nc2ccc(-c3cc(-c4cccc(F)c4)c(C#N)c(=O)[nH]3)cc2)cc1 | 115% |
| Cc1cc(N2CCN(C)CC2)nc(N(CCNc2ccnc3cc(Cl)ccc23)Cc2ccco2)n1 | 105% |
| CN1CCN(CCOc2ccc(-c3cnc4c(-c5ccccc5F)cnn4c3)cc2)CC1 | 71% |
| COCCNC1=C(Cl)C(=O)c2ccccc2C1=O | 138% |
| Nc1c2c(nc3ccc(Cl)cc13)CC(c1ccccc1)CC2=O (stereo not given) | 79.6% |
| Oc1cccc2oc(=S)[nH]c12 | 106% |

| Structure (SMILES) | growth |
| --- | --- |
| COc1cc(NC(C)CN(CC(C)C)C(C)C)c2ncccc2c1 (stereo not given) | 120% |
| Cc1ccc(Nc2c(C(N)=O)cnc3ccc(S(=O)(=O)Nc4cc(C)on4)cc23)cc1 | 118% |
| N=C(N)c1ccc(S(N)(=O)=O)cc1 | 96.6% |
| CC(C)=CCC[C@](C)(O)[C@H]1CC[C@]2(C)[C@@H]1CC[C@@H]1[C@@]3(C)C/C(=C/c4cccc([N+](=O)[O-])c4)C(=O)C(C)(C)[C@@H]3CC[C@]12C | 128% |
| CC(=O)Nc1cc(F)cc(C(F)(F)F)c1Cl | 104% |
| COC(=O)[C@]12CC[C@@H](C(C)=O)[C@@H]1[C@H]1CC[C@@H]3[C@@]4(C)C/C(=C/c5cccnc5)C(=O)C(C)(C)[C@@H]4CC[C@@]3(C)[C@]1(C)CC2 | 133% |
| CCCCC[C@H]1CC=C2C(=O)C=C[C@@H]2CC=CCCCC(=O)O[C@@H](CCCCC)CC=C2C(=O)C=C[C@@H]2CC=CCCCC(=O)O[C@@H](CCCCC)CC=C2C(=O)C=C[C@@H]2CC=CCCCC(=O)O1 | 31.6% [8.75 µM] |
| Nc1c(Cl)cc(N=Nc2ccccc2)cc1Cl | 12.8% |
| Fc1ccc(Nc2nc(Nc3ccc(-c4nc5ccccc5[nH]4)cc3)nc(N3CCCC3)n2)cc1 | 151% |
| Cc1csc(-c2ccc3c(c2)COC3(CCCN(C)C)c2ccc(F)cc2)c1 (stereo not given) | 55% |
| C[C@H]1OC(=O)/C=C/[C@@H](O)[C@@H](O)CCCCCCCC[C@@H]1O | 96.9% |
| CC(c1ccccc1)N1C(=O)C(C2SC(=S)N(C(C)c3ccccc3)C2=O)SC1=S (stereo not given) | 106% |
| O=S(=O)(NCCNc1cc(-c2cn(-c3ccccc3)nc2-c2cccc(O)c2)ccn1)c1ccc(Cl)cc1 | 50.5% |
| Fc1ccc2c(c1)c(-c1nc(-c3c[nH]c4ncccc34)cs1)cn2CCCN1CCCCC1 | 107% |
| COc1ccc2nc(-c3cc(-c4cc(OC)c(OC)c(OC)c4)n[nH]3)[nH]c2c1 | 31.7% |
| COc1cc(/C=C/c2cc(/C=C/c3ccc(O)c(OC)c3)n(-c3ccccc3)c(=O)n2)ccc1O | 113% |
| CC(C)=CCC/C(C)=C/CC/C(C)=C/CC/C(C)=C/CSC[C@H](NC(=O)CCCCCN1CCN(C)CC1)C(=O)NC1CCCCC1 | 111% |
| C/C(=C(/c1ccccc1)c1ccc(N2C(=O)c3cccc4c(NCc5ccccc5)ccc(c34)C2=O)cc1)c1ccccc1 | 145% |
| COc1cccc(-c2nn(-c3ccccc3)cc2-c2ccnc(NCCNS(=O)(=O)c3ccc(C(F)(F)F)cc3)c2)c1 | 27.3% |
| CCOC(=O)N1CCN(CCCCOc2ccc(C(C)(C)CC)cc2)CC1 | 120% |
